Screens deposited in PubChem BioAssay by National Center for Advancing Translational Sciences (NCATS).
The sample as a whole holds a higher share of hits than the screen did.
ERK EGF block: EGF-driven ERK pathway inhibition; Potency, µM (top dose mostly 11.5 µM), hits mostly inhibitors; HEK293-V1b, EGF-stimulated phospho-ERK AlphaScreen; 0.41% of 130,000 active; active = well fitted inhibition curve with a large enough effect; note: nearly all actives have a fitted effect of over 55% in size
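Concentration-response of compounds against EGF-driven ERK phosphorylation in V1b-expressing HEK293 cells; 30 min preincubation, 5 min EGF, AlphaScreen detection; Normalized to DMSO basal and 25 nM EGF.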
Large screens that a line does not name were inactive.

O=c1cc(-c2ccccc2O)oc2c1ccc1ccccc12	none
C[C@@H]1/C(=N/O)CC2C[C@@H]1C2(C)C	none
CN(C)S(=O)(=O)c1cccc(NC(=S)N/N=C/c2ccco2)c1	none
CN1CCC/C1=C/C=C1\SC(=S)NC1=O	none
CS(=O)(=O)N1CCC2(CC1)CN(c1ccccn1)C2	none
Nc1nc(-c2ccc(Cl)c(Cl)c2)c(-c2ccncc2)s1	none
COCC(C)Nc1ccc(S(=O)(=O)N2CCCC2)cc1[N+](=O)[O-] (configuration not stated)	none
CC1(C)CNC(=O)c2sc(NC(=O)c3ccccc3Cl)nc2C1	none
CCOc1ccc(-c2csc(NNC3=NCCCCC3)n2)cc1	none
CC(C)=CCc1c(O)cc2occ(-c3ccc4c(c3)OCO4)c(=O)c2c1O	ERK EGF block 22.4µM
COc1cc(/C=C\C(=O)N2CCC=CC2=O)cc(OC)c1OC	none
NNc1nc(-c2ccccc2)c2ccccc2n1	none
COc1ccc(-n2c(=O)c(CCc3ccccc3)nc3cnc(N4CCNCC4)nc32)cc1	none
COc1ccccc1NS(=O)(=O)c1cccc(NC(=O)Cc2cccs2)c1	none
COc1ccc(Oc2ncc3ncc(=O)n(C[C@H]4CCCO4)c3n2)cc1	none
Cc1csc2c(N3CCN(C(=O)c4ccc(C(C)(C)C)cc4)CC3)ncnc12	ERK EGF block 28.2µM
O=C(NCCCc1nc2ccccc2[nH]1)c1ccc(F)cc1	none
COC(=O)[C@@]1(Cc2ccc(OC)cc2)[C@@H]2C(=CC(=O)[C@H]2CC(=O)C(=O)N(C)C)CN1C(=O)c1ccccc1	none
CN1CCN(c2ccnc(-c3ccccc3C(F)(F)F)n2)CC1	none
COC(=O)C1=CO[C@@H](O[C@H]2OC(CO)C(O)C(O)C2O)C2C1CC(O)C2C (some centres not stated)	none
COc1ccc2c(c1)C(=O)[C@@H](OC(=O)N[C@H](C)C1CCCCC1)[C@H](c1ccc(OC)c(Br)c1)O2	none
CCOc1ccc(NC2=C(OC)C(=O)c3ccccc3C2=O)cc1	ERK EGF block 13µM
COc1ccccc1NS(=O)(=O)c1cccc(NC(=O)Nc2ccc(Cl)cc2)c1	ERK EGF block 28µM
CN(C)c1ccc(C(=O)Nc2nc3c(s2)CCCC3)cc1	ERK EGF block 22µM
CCC(/C=C/C(C)C1CCC2C3CCC4=CC(=O)CC[C@@]4(C)C3CC[C@@]12C)C(C)C (some centres not stated)	none
CC1=NN(c2ccccc2)C(=O)/C1=C\c1cn(C)c2ccccc12	ERK EGF block 14.1µM
COc1ccc(CSCC(=O)N/N=C/c2ccccc2O)cc1	none
NCCC[C@@H](CC(=O)N[C@@H]1CCNC[C@H]1C(=O)N[C@H](CC(=O)N[C@@H](CCC(=O)O)CC(=O)O)Cc1ccccc1)NC(=O)C[C@H](Cc1ccccc1)NC(=O)[C@@H]1CNCC[C@H]1N	none
CN(C)c1ccc(N=C/C=C2/N(C)c3ccccc3C2(C)C)cc1	ERK EGF block 14.1µM
OC1c2ccccc2-c2nc3ccccc3cc21 (configuration not stated)	none
CC(C)[C@@H]1C(=O)N(S(C)(=O)=O)[C@H]2CCN(C(=O)/C=C\CN3CCCCC3)[C@@H]12	none
Cc1nc(NC(=O)CSc2nnc(N)s2)c(Cl)cc1Cl	none
COc1ccc2cc(S(=O)(=O)N3CCCCCC3)ccc2c1	none
NC(N)=NC(N)=Nc1cccc2ccccc12	none
CCCCC[C@H](O)/C=C/[C@H]1OC(O)C[C@H](O)[C@@H]1C/C=C\CC(=O)O (some centres not stated)	none
CCCCC1=CC2=C(c3ccco3)C(=O)C(C)(OC(=O)c3cccs3)C(=O)C2=CO1 (configuration not stated)	none
CCN1C(=O)N(C(C)=O)C2C1N(C(C)=O)C(=O)N2C(C)=O (configuration not stated)	none
COC(=O)CCC(=O)OC1(C)C(=O)C=C2C=C(c3ccc(C#N)cc3)OC=C2C1=O (configuration not stated)	none
CC(=O)Nc1ccc(S(=O)(=O)NCCc2ccccn2)cc1	none
CCOC(=O)CNC(=O)O[C@@H]1C(=O)c2ccc(OC)cc2O[C@H]1c1ccc2c(c1)OCO2	none
Cc1cc2ccccn2c1C(=O)Nc1ccccc1	none
CN1C/C(=N\S(=O)(=O)c2ccccc2)N(C)C1=O	none
COC(=O)[C@@]1(C)CCC[C@@]2(C)c3ccc(O)c(C(C)C)c3CCC21 (some centres not stated)	ERK EGF block 22.4µM
CCN(CC)c1ccc(NC2=C(Cl)C(=O)c3ccccc3C2=O)cc1	ERK EGF block 10µM
CN1C(=O)/C(=C/C=C2/CCCN2C)N(C)C1=S	none
CC(C)C[C@@H](CC(=O)N[C@@H](CCC(=O)O)CC(=O)O)NC(=O)[C@@H]1CNCC[C@H]1NC(=O)C[C@H](CCCN)NC(=O)C[C@H](Cc1c[nH]c2ccccc12)NC(=O)[C@@H]1CCCC[C@H]1N	none
C/C(=N\Nc1cccc(Cl)c1)C1(C)N(O)C(C)(C)C(c2ccco2)=[N+]1[O-] (configuration not stated)	none
COCc1nnc(NC(C)=O)s1	none
CCOC(=O)CC1=NN(c2ccccc2)C(=O)C1	none
CC(=O)OC1CC(OC(C)=O)[C@]2(C)C(CC(OC(C)=O)[C@]3(C)C2CC[C@@]2(C)C(c4ccoc4)OC(=O)C4O[C@]432)C1(C)C (some centres not stated)	none
Cc1ccc(NC2=C(NC(=O)c3ccccc3)C(=O)c3ccccc3C2=O)cc1Cl	ERK EGF block 16µM
COC(=O)NC(/C=C/c1ccccc1)C(C(C)=O)C(=O)OC (configuration not stated)	none
CCOc1ccc2[nH]c3c(N4CCC5(CC4)OCCO5)ncnc3c2c1	none
COC(=O)CC1c2ccccc2C=C(C)N1C(=O)OC (configuration not stated)	none
